PubChem BioAssay (NCI)
The panel holds about 83,000 compounds, 20% with a hit somewhere; the sample as a whole holds those more often.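 Activity criterion: percent growth below 10, measured after cells in 96-well plates were exposed to a single compound concentration for 48 hours.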 Unmarked numbers belong to inactive results. Activity calls are given as the source filed them.

Legend:
Test in all cases: NCI-60 one-dose screen, 48 h (100 = growth as untreated, 0 = no growth, -100 = all killed)
[1] = tested on: A549/ATCC NSCLC; details: 10 µM unless noted
[2] = tested on: DU-145 prostate; details: 10 µM unless noted
[3] = tested on: K-562 leukemia; details: 10 µM unless noted
[4] = tested on: RXF 393 renal; details: 10 µM unless noted
[5] = tested on: UACC-257 melanoma; details: 10 µM unless noted
[6] = tested on: HT29 colon; details: 10 µM unless noted
[7] = tested on: PC-3 prostate; details: 10 µM unless noted
[8] = tested on: SK-MEL-5 melanoma; details: 10 µM unless noted
[9] = tested on: UACC-62 melanoma; details: 10 µM unless noted
[10] = tested on: SK-MEL-2 melanoma; details: 10 µM unless noted
[11] = tested on: ACHN renal; details: 10 µM unless noted
[12] = tested on: HL-60(TB) leukemia; details: 10 µM unless noted
[13] = tested on: MOLT-4 leukemia; details: 10 µM
[14] = tested on: OVCAR-8 ovarian; details: 10 µM unless noted
[15] = tested on: OVCAR-5 ovarian; details: 10 µM unless noted
[16] = tested on: HS 578T breast; details: 10 µM unless noted
[17] = tested on: NCI/ADR-RES ovarian; details: 10 µM unless noted
[18] = tested on: T-47D breast; details: 10 µM unless noted
[19] = tested on: SNB-75 CNS; details: 10 µM unless noted
[20] = tested on: A498 renal; details: 10 µM unless noted

## COC(=O)C[Se]C(=O)c1ccccc1OC(C)=O
[1]
  growth: 33.7%
[2]
  growth: 61.8%
[3]
  growth: 79%
[4]
  growth: 78.9%
[5]
  growth: 59.7%
[6]
  growth: 33.2%
[7]
  growth: 77.7%
[8]
  growth: 90.6%
[9]
  growth: 77.8%
[10]
  growth: 87.4%
[11]
  growth: 72%
[12]
  growth: -4.01% (active)
[13]
  growth: 86%
[14]
  growth: 45.4%
[15]
  growth: 38.6%
[16]
  growth: 66.1%
[17]
  growth: 24.2%
[18]
  growth: 84.5%

## COc1ccc(C2SCC(=O)Nc3c2c(C)nn3-c2nc3ccc(C)cc3s2)cc1O (configuration not stated)
[1]
  growth: 29.3%
[2]
  growth: 73.5%
[3]
  growth: 9.45% (active)
[4]
  growth: 50.2%
[5]
  growth: 70.1%
[6]
  growth: 10.5%
[19]
  growth: 32.6%
[7]
  growth: 19.9%
[8]
  growth: 16.6%
[9]
  growth: 40.2%
[10]
  growth: -1.24% (active)
[11]
  growth: 44.2%
[20]
  growth: 40.9%
[12]
  growth: 3.8% (active)
[13]
  growth: 18.2%
[14]
  growth: 50.7%
[15]
  growth: 67.2%
[16]
  growth: 42.2%
[17]
  growth: 17.3%

## O=c1[nH]c2cc(Cl)ccc2n1C1CCN(CCCC(c2ccc(F)cc2)c2ccc(F)cc2)CC1
[2]
  growth: -0.502% (active)
[3]
  growth: -59.9% (active)
[4]
  growth: 30.5%
[5]
  growth: -81.4% (active)
[6]
  growth: -36.9% (active)
[19]
  growth: 60.7%
[7]
  growth: 7.82% (active)
[8]
  growth: -80.9% (active)
[9]
  growth: 39.7%
[10]
  growth: 16.8%
[11]
  growth: 48.5%
[20]
  growth: -90.2% (active)
[12]
  growth: -70.7% (active)
[13]
  growth: -28.3% (active)
[14]
  growth: -56.7% (active)
[15]
  growth: 76.3%
[16]
  growth: -80.6% (active)
[17]
  growth: 51.9%
[18]
  growth: 41.5%

## O=C(CCl)NCNC(=O)CCl
[1]
  growth: 93.2%
[2]
  growth: 103%
[3]
  growth: 98.9%
[4]
  growth: 107%
[5]
  growth: 76.5%
[6]
  growth: 105%
[19]
  growth: 85.9%
[7]
  growth: 86.4%
[8]
  growth: 92.7%
[9]
  growth: 82%
[10]
  growth: 90.4%
[11]
  growth: 94.5%
[20]
  growth: 109%
[12]
  growth: 102%
[13]
  growth: 90.4%
[14]
  growth: 92.4%
[15]
  growth: 115%
[16]
  growth: 96.8%
[17]
  growth: 103%
[18]
  growth: 92.6%

## COc1cc[c]([Hg][Cl])cc1
[1]
  growth: 94.8%
[3]
  growth: 17%
[4]
  growth: -42.2% (active)
[5]
  growth: 65.5%
[6]
  growth: 48.5%
[19]
  growth: 50.5%
[7]
  growth: 77.6%
[8]
  growth: 30.5%
[9]
  growth: 12.5%
[10]
  growth: 39.9%
[11]
  growth: 86.5%
[20]
  growth: 84.8%
[12]
  growth: -22.4% (active)
[13]
  growth: -7.01% (active)
[14]
  growth: 69.8%
[15]
  growth: 105%
[16]
  growth: 30.5%
[17]
  growth: 86.2%
[18]
  growth: -3.04% (active)

## Cc1cccc(N(C)c2cccc3c2C(=O)[Se]C3)c1C
[1]
  growth: 15.8%
[2]
  growth: 34.6%
[3]
  growth: 48.2%
[4]
  growth: 44.7%
[5]
  growth: 50.7%
[6]
  growth: 9.4% (active)
[7]
  growth: 66.7%
[8]
  growth: 66%
[9]
  growth: 64.6%
[10]
  growth: 62.8%
[11]
  growth: 54%
[12]
  growth: -17.1% (active)
[13]
  growth: 67.9%
[14]
  growth: 20.2%
[15]
  growth: 25.5%
[16]
  growth: 58.8%
[17]
  growth: 13.6%
[18]
  growth: 73.4%

## CN(C)P1(N(C)C)=NP(N(C)C)(N(C)C)=NP(N(C)C)(N(C)C)=N1
[1]
  growth: 99.3%
[2]
  growth: 110%
[3]
  growth: 102%
[4]
  growth: 109%
[5]
  growth: 93.6%
[6]
  growth: 104%
[19]
  growth: 90.3%
[7]
  growth: 90%
[8]
  growth: 107%
[9]
  growth: 103%
[10]
  growth: 98.2%
[11]
  growth: 97.2%
[20]
  growth: 108%
[12]
  growth: 100%
[13]
  growth: 102%
[14]
  growth: 96.1%
[15]
  growth: 104%
[16]
  growth: 114%
[17]
  growth: 107%
[18]
  growth: 103%

## c1ccc(CCN2CCCCC2Cc2ccccc2)cc1 (configuration not stated)
[1]
  growth: 96.2%
[3]
  growth: 101%
[4]
  growth: 117%
[5]
  growth: 98.5%
[6]
  growth: 72.8%
[19]
  growth: 107%
[7]
  growth: 103%
[8]
  growth: 94.8%
[9]
  growth: 92.4%
[10]
  growth: 87.7%
[11]
  growth: 94.6%
[20]
  growth: 89.5%
[12]
  growth: 80.3%
[13]
  growth: 92.7%
[14]
  growth: 106%
[15]
  growth: 83%
[16]
  growth: 116%
[17]
  growth: 87.8%
[18]
  growth: 86.2%
